From PubChem BioAssay (NCI)
The panel holds about 79,000 compounds, 15% with a hit somewhere; the sample as a whole holds those more often. Unmarked numbers belong to inactive results. Calls of active or inactive are those of the source. Rule as the data show it: active = growth inhibition above about 70%; inactive = the rest.

assay: NCI Yeast Anticancer Drug Screen. Data for the bub3 strain (AID 167); settings: S. cerevisiae bub3 mutant strain, at 50.0 µM, stronger effect = higher value
Experimental: Growth inhibition of yeast strains with defined genetic alterations is measured as a screen for potential anti-cancer activity. Selected strains with alterations in DNA damage repair or cell cycle control were exposed to compounds and growth inhibition was measured relative to vehicle treated controls. The strain used in this assay is bub3

Point of comparison: `Cc1ccc(N=Nc2c(C)nc(N)nc2C)cc1`, growth inhibition 12.1%. Against it:
- O=C(NCCCCCCNC(=O)OCCSCCn1cc(C(=O)NC(=O)OCc2ccccc2)c(=O)[nH]c1=O)OCCSCCn1cc(C(=O)NC(=O)OCc2ccccc2)c(=O)[nH]c1=O — higher, 15.1%
- Cc1nc(N)[nH]c(=O)c1CCCN(c1ccccc1)S(=O)(=O)c1ccc(N)cc1 — lower, -2.35%
- CCc1nc(N)nc(N)c1-c1ccc2c(c1)nnn2C — lower, 11.6%
- O=C(c1ccccc1)C1CCCCN1C(=O)c1ccccc1 (stereo not given) — higher, 27.9%
- CCCCCN(C(=O)CCC)c1ccccc1 — lower, 3.2%
- O=C1CCSCCC(=O)Nc2ccccc2N1 — higher, 17.9%
- O=C1NC(=O)C(=NC2C(=O)NC(=O)NC2=O)C(=O)N1 — higher, 26.1%
- C/C(C=C1C(=O)NC(=S)NC1=O)=C\c1ccccc1 — lower, -8.5%
- CCc1ccc(NC(=O)c2ccc(C(=O)Nc3ccc(CC)cc3)cc2)cc1 — higher, 13.4%
- CCCC(C)C(SC(CC)C(N)=O)C(=O)O (stereo not given) — lower, 10.5%
- O=c1oc2ncccc2n1Cc1ccc([N+](=O)[O-])cc1 — lower, -1.15%
- C=CCCC(=O)OC(C)(C)C — lower, 6.1%
- CCCNCC(O)COc1ccc2c3c(c(=O)oc2c1)CCC3 (stereo not given) — lower, -29.8%
- O=C(Nc1ccccc1)c1cc([N+](=O)[O-])cc([N+](=O)[O-])c1 — lower, 9.55%
- CCOC(=O)Cc1n[nH]c(=O)c2ccccc12 — lower, -21.8%
- CN(C)c1ccc(/C=C2/CC(=O)N(c3ccccc3)C2=O)cc1 — lower, -0.9%
- CSc1ncnc2[nH]ncc12 — lower, -0.4%
- N#Cc1ccccc1/C=N/O — lower, -18.4%
- Cc1cc(C(O)CNCCn2cnc3c2c(=O)n(C)c(=O)n3C)ccc1O (stereo not given) — lower, -4.95%
- CCOCCC12CCCCC1C/C(=N/OC(C)=O)c1ccccc12 (stereo not given) — higher, 15.7%
- COC(=O)C(C(C)C(C)[N+](=O)[O-])=P(c1ccccc1)(c1ccccc1)c1ccccc1 (stereo not given) — lower, -4.95%
- NC(=O)COc1c(Br)cc(Br)cc1Br — lower, -21.4%
- Cc1cccc(NC(=O)c2cccc(C(=O)Nc3cccc(C)c3C)c2)c1C — lower, 5.2%
- CCN(CC)CC1CCCCN1CC(=O)N1c2ccccc2NC(=O)c2ccccc21 (stereo not given) — lower, -1.9%
- Cc1cccc(N2CC3CC4C=CC3(C2)O4)c1 (stereo not given) — higher, 22.1%
- CN(/N=C/c1cccc2cccnc12)c1ccccc1 — higher, 14.6%
- Cc1cc(C)c(C2CC(O)C(CO)O2)cc1C (stereo not given) — lower, -3.35%
- CC(=O)OCCc1ccccc1C#N — lower, -4.25%
- CC1(C)OC12C=CC1C2C2CCC1C21OC1(C)C (stereo not given) — lower, -7.3%
- Cc1[nH]c(N)nc(=S)c1CCC(C)C — lower, -1.55%
- CCC(O)(c1ccccc1)c1ccccc1 — lower, -19.8%
- O=S(=O)(c1ccccc1)N1CN(S(=O)(=O)c2ccccc2)CN(S(=O)(=O)c2ccccc2)C1 — higher, 17.9%
- CCOC(=O)C(Cc1cccc2ccccc12)(NC(C)=O)C(=O)OCC — higher, 16.5%
- COC(=O)c1nc(N)nc(N)c1[N+](=O)[O-] — lower, -4.05%
- COC(=O)c1ccccc1NC(=O)c1cccc(Cl)c1 — higher, 30.4%
- O=[N+]([O-])c1ccc(-n2cnc3c(Cl)ncnc32)cc1 — higher, 28.4%
- CC(C(O)c1ccccn1)[N+](=O)[O-] (stereo not given) — lower, -10.7%
- O=c1[nH]cnc2nc(N3CCN(c4ccccc4)CC3)sc12 — lower, 4.9%

For `CCCCCCCCCCCCCCCC[N+]1(CC)CCSCC1`, the growth inhibition was 97.1% (active).
